Measurements: PubChem BioAssay AID2284094 (EPA ToxCast)
Calls of active or inactive are those of the source. The calls were made as follows: active = hit-call score of the fitted dose curve at least 0.9, where 1 is the maximum; inactive = score below 0.9.

Target: human VHR Phosphatase, DUSP3 (gene 1845) (UniProt P51452)
Experiment: ERF_FR_ENZ_hDUSP3: Eurofins (ERF) Enzymatic Assay for human VHR Phosphatase
Method: ERF_FR_ENZ_hDUSP3 is a biochemical, single-readout assay that uses extracted gene-proteins in a cell-free assay. Measurements were taken 0.5 hour after chemical dosing in a 96-well plate. See VHR Human Phosphatase Enzymatic Assay, PhosphataseProfiler.ERF_FR_ENZ_hDUSP3 is an assay component calculated from the ERF_FR_ENZ_hDUSP3 assay. It is designed to measure enzyme activity using a type of enzyme reporter as detected by fluorescence intensity with spectrophotometry technology.Data from the assay component ERF_FR_ENZ_hDUSP3 was analyzed at the assay endpoint, ERF_FR_ENZ_hDUSP3, in the positive analysis fitting direction relative to DMSO as the negative control and baseline of activity. Using a type of enzyme reporter, loss-of-signal activity can be used to understand changes in enzymatic activity as they relate to gene DUSP3. To generalize the intended target to other relatable targets, this assay endpoint is annotated to the […].
Human recombinant protein phosphatase VHR expressed in E. coli is used. Test compound and/or vehicle is preincubated with 0.2 mU/ml enzyme for 15 minutes at 37C in modified HEPES buffer pH 7.2. The reaction is initiated by addition of 100 uM DiFMUP for 60 minutes. Determination of the amount of DiFMU formed is read spectrofluorimetrically at 358 nm/450 nm. Compounds are screened at 10 uM.

Chain of human VHR Phosphatase, DUSP3 (gene 1845) (P51452 whole entry, looked up): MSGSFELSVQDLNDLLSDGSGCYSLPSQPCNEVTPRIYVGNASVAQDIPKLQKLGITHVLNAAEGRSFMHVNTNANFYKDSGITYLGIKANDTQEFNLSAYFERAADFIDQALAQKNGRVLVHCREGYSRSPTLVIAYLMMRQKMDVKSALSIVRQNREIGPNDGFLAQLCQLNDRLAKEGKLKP

Structure (SMILES) | AC50
O=C(/C=C/c1ccc(O)cc1)CC(=O)/C=C/c1ccc(O)cc1 | 1.01 nM (active)
